Rows were chosen to be rich in hits. Some 1% of all compounds tested hit in one or more screens of this group.
ROCK2 blocker: blocks human Rho kinase 2 activity | purified ROCK2, Kinase-Glo ATP depletion luminescence | inhibition, % at 6 µM | hit rate 0.35% among 60,000;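 active = inhibition above the screen-wide mean inhibition plus 3 SD, cut at about 18% in these data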;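 also: plate controls were DMSO wells for no effect and Y-27632 control wells after no-enzyme background subtraction for full effect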
Cdc25B inh: inhibitors of human Cdc25B phosphatase; P30305; hit rate 0.1% among 65,000; inhibition, %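 (compounds tested at 10 µM final in the well)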; AID 368; recombinant Cdc25B, OMFP fluorescence Ex485/Em525; in the data active = inhibition above about 50%
SKBR3 24h inh: SK-BR-3 proliferation inhibitors | viability, % at 10 µM | SK-BR-3 viability, CellTiter-Glo ATP luminescence, 24 h; active compounds read low | hit rate 0.47% among 41,000 | AID 847;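 active = viability at or below the median of all test compounds minus 3 SD, in both replicates if run twice, cut at about 45% in these data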;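 also: 100% = median untreated cell wells and 0% = median positive control drug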
Hsp90 inh: displaces geldanamycin probe from tumor Hsp90; NCI-N417 lysate Hsp90, Cy3B-geldanamycin FP displacement; inhibition, % at 30 µM; hit rate 0.35% among 64,000; AID 429;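 active = inhibition above 50%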;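 also: 0% = tracer plus lysate wells and 100% = tracer alone without lysate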
DUSP1 inh: blocks human MKP-1 phosphatase activity; inhibition, %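 (compounds tested at a single concentration somewhere between 10 and 100 µM)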; recombinant MKP-1, OMFP hydrolysis fluorescence; hit rate 0.15% among 65,000;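 active = inhibition above about 50%, limit read from the data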;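 also: 0% = DMSO max control wells and 100% = wells with enzyme stopped by NaOH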
PKA kinase inh: inhibitors of human protein kinase A; P17612; hit rate 0.1% among 65,000; PKA Kemptide phosphorylation, Kinase-Glo ATP luminescence; inhibition, % at 6 µM;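 active = inhibition above the screen-wide mean inhibition plus 3 SD, cut at about 21% in these data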
Redox H2O2 0p5DTT: counter-screen for Cdc25B probes: redox cycling H2O2 in 0.5 mM DTT. EC50, µM. cell-free redox cycling H2O2 generation. hit rate 50% among 30. AID 682. shares compounds with Cdc25B inh; in the data active = EC50 below about 30 µM
Redox 1 DTT: generates H2O2 by redox cycling in 1 mM DTT; shares compounds with Cdc25B inh; cell-free redox cycling H2O2 generation; EC50, µM; 30 tested, under 10 active; AID 683; in the data active = EC50 below about 50 µM
Redox H2O2: redox cycling H2O2 generation, MKP probe counter-screen. shares compounds with DUSP1 inh. DTT, phenol red/HRP. 60 tested, under 10 active. AID 672. EC50, µM; call rule not given here
Starred values were filed as active, the others as inactive; . = no result shown; ! = not confirmed by another sample.

SMILES	ROCK2 blocker	Cdc25B inh	SKBR3 24h inh	Hsp90 inh	DUSP1 inh	PKA kinase inh	others
CCN1CCN(Cc2ccc(OC(F)(F)F)cc2)CC1	-3	-14	.	-1	4	-5
COc1ccc2c(c1)[C@@]13CCCC[C@H]1[C@@H](C2)NCC3	.	.	.	0	.	.
CCCCCn1c(N)c(C(=O)NCCN2CCOCC2)c2nc3ccccc3nc21	1	-33	.	-7	36	1
CC(C)[C@@]1(NC(=O)[C@@H]2C[C@@H]3c4cccc5[nH]cc(c45)C[C@H]3N(C)C2)O[C@@]2(O)[C@@H]3CCCN3C(=O)[C@H](Cc3ccccc3)N2C1=O	-2	2	137	87*!	7	-2
Cc1c(C(=O)N2CCC3(CC2)OCCO3)sc2ncnc(N(C)c3ccccc3)c12	5	27	72	2	0	7
O=C1C=Cc2ccccc2C1=O	.	99*	96	.	94*	.	Redox H2O2 0p5DTT=26*;Redox 1 DTT=>50;Redox H2O2=>50
N#Cc1cc2c(nc1SCC(=O)Nc1ccc(Cl)cc1)C1CCN2CC1	-2	-8	112	-1	-21	1
COc1cc2c(cc1OC)-c1c(OC)c(OC)cc3c1C(C2)N(C)CC3 (configuration not stated)	6	3	85	91*	16	10
CCCCCCn1c(N)c(C(=O)NCCN2CCOCC2)c2nc3ccccc3nc21	-9	-27	2.3*	-6	29	-9
CN1CC[C@@]2(C)c3cc(O)ccc3N(C)C12 (some centres not stated)	.	.	.	91*	.	.
CCOC(=O)C1C(=O)NC23CCCC2C1c1ccccc1O3 (configuration not stated)	1	-10	.	0	4	0
O=C1CN=C(c2cccs2)c2c(sc3c2CCCC3)N1	-4	-12	113	-2	-28	5
CN1C2CCC1CC(OC(=O)CCN1CCCC1)C2 (configuration not stated)	3	77*	.	0	-2	-2
COc1ccc2c(c1OC)C(=O)O[C@H]2[C@@H]1c2cc3c(cc2CCN1C)OCO3	.	.	.	-2	.	.
C[C@H]1CCCC(=O)CCC/C=C/c2cc(O)cc(O)c2C(=O)O1	.	-15	103	87*	1	8
COCC(C)OC(=O)c1c(N)n(Cc2ccco2)c2nc3ccccc3nc12 (configuration not stated)	7	18	91	-7	-16	5
CC(C)(C)c1ccc(O)c(CN2CCN(c3ccccc3)CC2)c1	6	-12	81	-7	0	8
CCOC(=O)c1c(N)n(Cc2ccco2)c2nc3ccccc3nc12	4	0	79	30	11	5
CCn1c(O)c(C(=O)CC2NCCc3ccccc32)c(=O)n(CC)c1=S (configuration not stated)	-6	-6	3.2*	-8	-15	-12
NC(Cc1cc(O)c(O)cc1O)C(=O)O (configuration not stated)	.	.	.	94*	.	.
COc1ccc(C(CC(=O)N2CCC3(CC2)OCCO3)NS(=O)(=O)c2ccc(F)cc2)cc1 (configuration not stated)	4	52*	.	3	3	8
CN(N=O)c1ccc(O)c(O)c1	.	.	.	93*	.	.
CC(=O)Nc1cc(C(=O)N2CCC3(CC2)OCCO3)ccc1S(=O)(=O)c1ccc(C)cc1	1	0	111	1	1	8
CC(C)[C@@]1(NC(=O)[C@@H]2C=C3c4cccc5[nH]cc(c45)C[C@H]3N(C)C2)O[C@@]2(O)[C@@H]3CCCN3C(=O)[C@H](Cc3ccccc3)N2C1=O	13	-5	90	-9	24	-6
CCCCn1c(NC(=O)c2ccco2)c(C(=O)OCC)c2nc3ccccc3nc21	-8	33	90	72*	22	-5
Cc1[nH]c2ccccc2c1C1=CCNCC1	26*	-6	.	-10	6	18
CC(C)[C@H]1C(=O)N2CCC[C@H]2[C@]2(O)O[C@](NC(=O)[C@@H]3C=C4c5cccc6[nH]cc(c56)C[C@H]4N(C)C3)(C(C)C)C(=O)N12	36*	-1	90	3	17	4

Screening results: PubChem BioAssay, several laboratories
